# Assay results taken from PubChem BioAssay (NCI).
# Compounds without any hit were thinned out: in the full panel of roughly 83,000, 20% have a hit.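 Percent growth is the endpoint: 0 to 100 indicates growth inhibition (40 means 60% inhibition), 0 means no net growth, and negative values indicate cell death.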 Values without a mark were called inactive. Calls of active or inactive are those of the source. The calls were made as follows: active = growth percent below 10; inactive = the rest.
# Columns and labels:
# Assay in all cases: NCI-60 one-dose screen, 48 h (100 = growth as untreated, 0 = no growth, -100 = all killed)
# Conditions in all cases: 10 µM unless noted
# NCI-H23 lung = test system: NCI-H23 lung
# NCI-H226 lung = test system: NCI-H226 lung
# NCI-H322M lung = test system: NCI-H322M lung
# HOP-62 NSCLC = test system: HOP-62 NSCLC
# NCI-H460 lung = test system: NCI-H460 lung
# HOP-92 NSCLC = test system: HOP-92 NSCLC
# NCI-H522 lung = test system: NCI-H522 lung
# A549/ATCC NSCLC = test system: A549/ATCC NSCLC
# 786-0 renal = test system: 786-0 renal
# COLO 205 colon = test system: COLO 205 colon
# DU-145 prostate = test system: DU-145 prostate
# K-562 leukemia = test system: K-562 leukemia
# MALME-3M melanoma = test system: MALME-3M melanoma
# MDA-MB-231 breast = test system: MDA-MB-231 breast
# RXF 393 renal = test system: RXF 393 renal
# SF-268 CNS = test system: SF-268 CNS
# SF-295 CNS = test system: SF-295 CNS
# SF-539 CNS = test system: SF-539 CNS
# UACC-257 melanoma = test system: UACC-257 melanoma
# M14 melanoma = test system: M14 melanoma
Structure (SMILES),growth (NCI-H23 lung),growth (NCI-H226 lung),growth (NCI-H322M lung),growth (HOP-62 NSCLC),growth (NCI-H460 lung),growth (HOP-92 NSCLC),growth (NCI-H522 lung),growth (A549/ATCC NSCLC),growth (786-0 renal),growth (COLO 205 colon),growth (DU-145 prostate),growth (K-562 leukemia),growth (MALME-3M melanoma),growth (MDA-MB-231 breast),growth (RXF 393 renal),growth (SF-268 CNS),growth (SF-295 CNS),growth (SF-539 CNS),growth (UACC-257 melanoma),growth (M14 melanoma)
COc1cccc(C2CC(c3cc(OC)c(OC)c(OC)c3)=NN2)c1 (stereo not given),89.6%,91.7%,99.6%,83%,93.7%,80%,80.3%,84.4%,86.9%,106%,104%,14.5%,91.6%,98%,83.8%,93%,81.8%,92.2%,99.4%,83%
CN(C)c1ccc(/C=N/N=C(N)N)cc1,81.2%,82.2%,99.4%,75.3%,83.2%,73.6%,66.7%,70.7%,103%,54.7%,92.6%,40%,77%,75.8%,75.1%,87%,61.4%,90.9%,72.4%,51.2%
OC(COc1ccccc1Cl)CN1CCN(c2ccc(Cl)cc2)CC1 (stereo not given),107%,94.5%,101%,108%,104%,85.8%,92.6%,112%,106%,116%,110%,115%,110%,103%,94.3%,104%,97.9%,90.6%,109%,105%
Cc1nccc2c3ccc(OCc4cn(Cc5ccc(Br)cc5)nn4)cc3n(CCCc3ccccc3)c12,82.5%,88.9%,85.9%,62%,89.5%,77.9%,59.4%,82.6%,67%,92.4%,91.9%,75.5%,92.9%,79.3%,82%,81%,86.2%,77%,99.3%,103%
CC(C)C1(C(C)C)NC(=O)NC1=O,99.2%,102%,119%,96.6%,99.9%,93.2%,94.8%,101%,101%,117%,93.7%,108%,163%,109%,107%,94%,99.4%,91.6%,106%,110%
CSc1nc(N)nc2c1ncn2C,95.8%,102%,104%,84.6%,104%,64.5%,78%,84.5%,90%,94.5%,108%,95%,104%,109%,116%,98.7%,108%,98.9%,104%,102%
Cc1ccc(/C=C2/C(=O)Nc3cc(Cl)c(-c4csc(N)n4)cc32)cc1,75%,80.8%,81.4%,71.7%,81.1%,79.4%,33.7%,74.1%,87.8%,82.1%,87.5%,9.97% (active),80.4%,46.8%,76.4%,71.8%,70.8%,81.6%,94.7%,52.9%
COc1ccc2c(c1)C(=O)/C(=C/c1ccc(OCC(=O)c3ccc(Cl)cc3)cc1)O2,97.1%,80.7%,102%,121%,106%,50.6%,-64.2% (active),99.2%,115%,123%,104%,-42.3% (active),80%,68.8%,74.5%,108%,73.7%,96%,75.1%,83.9%
Cc1ccc(N(CC2=NCCN2)c2cccc(O)c2)cc1,100%,100%,91.5%,103%,107%,91.2%,102%,98.8%,96.8%,119%,112%,86.3%,90.4%,113%,98.5%,107%,83.3%,106%,103%,103%
Cc1cccc(Cc2cnc(NC(=O)CCc3ccc(C)o3)s2)c1,35.3%,35.1%,45.9%,47.5%,4.15% (active),64.9%,4.74% (active),26.1%,29.8%,-9.57% (active),18.8%,6.63% (active),82.8%,15.4%,8.05% (active),38%,10.4%,2.41% (active),79.6%,11.5%
CC(C)(c1ccc(OCC(O)CNCc2ccco2)cc1)c1ccc(OCC(O)CNCc2ccco2)cc1 (stereo not given),93.4%,94.6%,99.4%,82.2%,98%,57.4%,86%,81.2%,70.8%,85.5%,92%,60.8%,98%,62.4%,76.4%,77.7%,95.2%,89.7%,92.8%,92.1%
CN(C)CC/C=C1\c2ccccc2Sc2ccc(Cl)cc21,80%,102%,72.1%,75.6%,77.2%,36.7%,67.5%,74.9%,58.2%,-40.1% (active),90.9%,16.4%,69.8%,69%,41.2%,68.8%,75.4%,92.3%,-54.4% (active),-57.5% (active)
COc1ccccc1N1CCN(CCCOc2ccc(OCCCN3CCN(c4ccccc4OC)CC3)c(C(=O)c3cc(OC)c(OC)c(OC)c3)c2)CC1,95.4%,111%,96.5%,113%,115%,94.2%,106%,109%,105%,99.5%,105%,67.6%,113%,113%,126%,110%,109%,107%,107%,108%
CC(C)(C)NCC(O)COc1c(Br)c(Br)c(Br)c2c1OC(C)(C)C2 (stereo not given),-0.995% (active),42.5%,-19.3% (active),-84.9% (active),-63.7% (active),-57.7% (active),-76.8% (active),-71.9% (active),-91.6% (active),-58.3% (active),-59.5% (active),-34.9% (active),-82.8% (active),-65.6% (active),-52.5% (active),4.14% (active),-63% (active),-84.5% (active),107%,-72.6% (active)
Cc1ccc[n+](CC(=O)c2cccc3ccccc23)c1,102%,96.2%,97%,100%,111%,97.1%,101%,111%,93.8%,101%,115%,102%,97.3%,130%,105%,103%,97.1%,93.2%,112%,98.3%
OCCOCC(F)(F)F,104%,105%,97.8%,111%,108%,94.9%,110%,113%,113%,112%,109%,97.2%,99.6%,124%,113%,102%,103%,96.7%,118%,112%

Structure (SMILES),growth (NCI-H23 lung),growth (NCI-H226 lung),growth (NCI-H322M lung),growth (HOP-62 NSCLC),growth (NCI-H460 lung),growth (HOP-92 NSCLC),growth (NCI-H522 lung),growth (A549/ATCC NSCLC),growth (786-0 renal),growth (COLO 205 colon),growth (DU-145 prostate),growth (K-562 leukemia),growth (MALME-3M melanoma),growth (MDA-MB-231 breast),growth (RXF 393 renal),growth (SF-268 CNS),growth (SF-295 CNS),growth (SF-539 CNS),growth (UACC-257 melanoma),growth (M14 melanoma)
Cc1ccc(Cn2cc(COc3ccc4c5ccnc(C)c5n(CCCc5ccccc5)c4c3)nn2)cc1,84.3%,98.9%,90.6%,87.1%,103%,68.6%,66.4%,94.2%,85.9%,92.2%,103%,62.3%,87.9%,75.8%,114%,95.9%,87.7%,89.9%,109%,86.2%
O=S(=O)(Nc1cccc2cc(OS(=O)(=O)c3ccccc3)ccc12)c1ccccc1,73.8%,74.7%,90.1%,46.3%,29.7%,57.6%,40.5%,57.1%,81.2%,51.9%,92%,25.2%,56.2%,76.4%,86.5%,74.2%,59.3%,63.4%,75.6%,40.3%
Cc1ccc2nc(-c3ccc(-n4on4-c4ccc(/C=C/c5ccc(-n6on6-c6ccc(-c7nc8ccc(C)cc8s7)cc6)cc5S(=O)(=O)O)c(S(=O)(=O)O)c4)cc3)sc2c1,105%,108%,112%,121%,114%,138%,117%,113%,98.2%,119%,111%,99.2%,101%,133%,110%,99.8%,110%,98.7%,110%,99.5%
Cc1ncc(CO)c(C(=O)O)c1O,98.6%,102%,80.9%,104%,105%,106%,79.8%,110%,97.5%,112%,102%,93%,95.9%,103%,106%,94.4%,100%,96.6%,107%,93.7%
COc1ccc(-c2nnc(SCC(=O)N3CCN(c4cc5c(cc4F)c(=O)c(C(=O)O)cn5C4CC4)CC3)o2)cc1OC,101%,103%,96.2%,67%,104%,51.6%,88.6%,101%,69.3%,74.1%,99.3%,74.5%,101%,110%,118%,104%,89.1%,96.5%,101%,76.2%
COc1cc(-c2nc3ccccc3s2)ccc1OCc1nc2n(n1)S(=O)(=O)c1ccccc1N2C,92.7%,101%,68.9%,46.1%,101%,1.17% (active),60.7%,91.1%,62.1%,102%,87.7%,71.1%,39.4%,84.6%,58.3%,94.4%,61.3%,52.4%,104%,76.8%
COc1cc(NS(=O)(=O)c2ccc(N)cc2)ncn1,101%,112%,104%,108%,110%,105%,114%,102%,99.1%,113%,118%,92.9%,97.4%,94.7%,112%,109%,102%,112%,106%,107%
O=S(c1ccccc1)c1ccc2nnnn2n1 (stereo not given),100%,103%,98.7%,108%,103%,101%,-17.6% (active),99.9%,104%,98%,105%,-9.22% (active),103%,104%,117%,97.1%,102%,102%,99.6%,99%
Nn1c(CN2CCN(c3cc4c(cc3F)c(=O)c(C(=O)O)cn4C3CC3)CC2)n[nH]c1=S,95.2%,107%,93.3%,96.4%,109%,116%,85.8%,101%,97.3%,121%,107%,101%,94.6%,107%,109%,95.9%,102%,99.3%,111%,105%
CC(=O)N1N=C2N(Cc3ccccc3)C(=O)c3c(sc4c3CCCC4)N2C1c1cn(-c2ccccc2)nc1-c1ccc(Cl)cc1 (stereo not given),88.6%,91.9%,97.9%,98.6%,111%,81%,101%,95.9%,92.6%,101%,112%,93.4%,99.9%,99.1%,101%,100%,109%,92.6%,113%,100%
CC(CCC(=O)O)[C@H]1CCC2C3C(=O)C[C@@H]4CC(=O)CC[C@]4(C)C3CC(=O)[C@@]21C (stereo not given in full),101%,103%,111%,112%,107%,96.2%,117%,98.7%,106%,119%,114%,94.2%,97.5%,90.7%,110%,110%,92.9%,111%,112%,110%
OCc1cn(-c2ccc(Cl)cc2)nc1-c1ccc(O)cc1,96.7%,96.9%,85.8%,81.9%,106%,136%,71.2%,90.1%,93.4%,115%,97%,88%,100%,97.9%,107%,78.6%,100%,93.2%,108%,95%
COc1cc(Cn2cc3c(c2)-c2onc(CO)c2CC3)cc(OC)c1OC,92.7%,81.5%,85.1%,85.7%,93.6%,67%,87.7%,99.8%,90.9%,107%,103%,78.5%,79.7%,103%,95.8%,96%,92.1%,96.8%,93.2%,85.8%
COc1ccc(-c2ccc(NC(=O)Nc3ccc(Cl)c(C(F)(F)F)c3)c(C)n2)cc1,30.9%,65.2%,71.4%,62.1%,30.9%,27%,24.8%,38.7%,56.1%,80.1%,54.5%,16.7%,82.6%,85%,81.4%,73.7%,47%,81.3%,57.1%,31.9%
COC(=O)/C=C/C(=O)c1cc(C)cc(C)c1O,97.5%,102%,101%,96.6%,111%,113%,92.9%,98.6%,100%,108%,103%,103%,95.7%,114%,116%,95.9%,93.5%,99.5%,99.8%,102%
